Screening results as filed in PubChem BioAssay.
In the library only some 2.6% were active in any assay of this set; here they are far more common.
AmpC det inh: inhibitors of E. coli AmpC beta-lactamase with detergent; P00811; purified AmpC, nitrocefin hydrolysis with detergent; Potency, µM (titrated, usually from 28.7 µM), without a hit: at the top dose activity change, negative = inhibition; 71,000 tested, 0.09% active; active means well fitted curve in the direction sought with a large enough effect; inconclusive means small, poorly fitted or top-dose-only effect; further: on the % scale 0 is the no-effect control and ±100 the full control effect
Target sequence (P00811 whole entry, looked up): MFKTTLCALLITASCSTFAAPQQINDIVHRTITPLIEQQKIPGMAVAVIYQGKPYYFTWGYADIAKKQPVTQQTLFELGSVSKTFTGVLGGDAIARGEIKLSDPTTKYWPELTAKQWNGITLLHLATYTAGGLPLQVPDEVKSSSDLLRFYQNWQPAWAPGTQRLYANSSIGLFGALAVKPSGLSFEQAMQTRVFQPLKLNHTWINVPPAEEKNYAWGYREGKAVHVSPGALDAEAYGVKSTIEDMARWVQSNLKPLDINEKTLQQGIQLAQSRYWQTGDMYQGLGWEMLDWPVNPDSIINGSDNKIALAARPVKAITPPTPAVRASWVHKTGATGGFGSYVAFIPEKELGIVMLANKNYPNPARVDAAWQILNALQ
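E. coli AmpC (5.3 nM) in 20 mM phosphate pH 7.0 with 0.01% Triton X-100, preincubated 15 min RT with compound; nitrocefin (2 uL of 800 uM stock) hydrolysis followed by 480 nm absorbance every 20 s over 4 min.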
AmpC nodet inh: inhibitors of E. coli AmpC beta-lactamase without detergent. AmpC nitrocefin hydrolysis, absorbance 480 nm, no detergent. Potency, µM (doses to about 28.7 µM), without a hit: top-dose activity change, negative = inhibition. 71,000 tested, 1.8% active. AID 585; further: % of control where 0% means no effect
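AmpC, 20 mM phosphate pH 7.0; 15 min cpd preinc, RT; start with nitrocefin (800 uM stock); A480 kinetic read, 20 s intervals, 4 min. No-enzyme wells = negative control.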
SmPrx2 inh: inhibitors of Schistosoma mansoni peroxiredoxin 2 | S. mansoni Prx2 activity coupled to TGR/GSH (TGR is thioredoxin glutathione reductase), NADPH fluorescence loss, qHTS | Potency, µM | 65,000 tested, 0.07% active | AID 448
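Prx2 activity was followed as the loss of NADPH fluorescence (ex 365/em 450 nm), read every 30 sec for 8 min after H2O2 start. The enzyme mix (50 nM Prx2, 25 nM TGR, GSH, NADPH; pH 7.4 phosphate buffer) was incubated with compound for 15 min at room temperature first.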
LT uptake inh: blocks cellular internalization of anthrax lethal toxin; Cells, anthrax lethal toxin internalization, FRET ratio (460/530); Potency, µM (top dose mostly 40 µM), without a hit: top-dose activity change, negative = inhibition, most hits filed as inhibitors; 70,000 tested, 0.67% active; AID 912; further: on the % scale 0 is the no-effect control and ±100 the full control effect; nearly all actives have a fitted effect of over 50% in size
An asterisk follows results filed as active; ? = inconclusive; · = not tested or not shown; [ ] = remark or other dose. Unless noted, the call rests on the fitted dose curve. Potency means the concentration at half of the fitted maximal effect.

SMILES | AmpC det inh | AmpC nodet inh | SmPrx2 inh | LT uptake inh
CC1=CC(C)(C)N2C(=O)C3(N=C(N)NC(Nc4ccccc4)=N3)c3cc(C)cc1c32 (stereo not drawn) | -3.0% | -11.6% | >57 | -26.4%
CCOc1ccc(Cn2nnc(C(=O)Nc3cc(C)cc(C)c3)c2N)cc1 | 8.8% | 3.98µM*[single pt active] | >57 | ?
COc1ccc2c(c1)CCc1c(C(=O)NCCc3ccc(OC)c(OC)c3)noc1-2 | 0.3% | 78.3% | ? | -0.4%
Cc1ccc(-c2nnn(CC(=O)N(c3cccc(F)c3)C(C(=O)NC3CCCC3)c3ccco3)n2)o1 (stereo not drawn) | -4.4% | 12.6µM* | >57 | -9.0%
COc1ccc2c(c1)CCc1c(C(=O)Nc3cc(C)n(Cc4ccc(Cl)cc4)n3)noc1-2 | -3.0% | 7.94µM* | >57 | 4.9%
O=C(CN1CC(c2ccccc2)CC1=O)Nc1ccc2c(c1)OCO2 (stereo not drawn) | 8.9% | 16.8% | >57 | -3.0%
Cc1ccccc1NC(=O)CSc1nnc(-c2ccoc2C)n1CCc1ccccc1 | -2.7% | 24.9% | >57 | -17.0%
CC1CCCCN1c1nc(-c2ccncc2)nc2ccccc12 (stereo not drawn) | -1.3% | 68.1% | >57 | -25.7%
CC(C)Cn1c(=O)c(C2=NS(=O)(=O)c3ccccc3N2)c(O)c2ccccc21 | -0.6% | -3.7% | · | -10.6%
O=C(c1ccc(Cl)cc1)c1ccccc1C(=O)N1CCOCC1 | 16.8% | 15.6% | >57 | -6.7%
O=C(CN1CC(c2ccccc2)CC1=O)NCc1ccc(F)cc1 (stereo not drawn) | 11.2% | 3.98µM*[single pt active] | >57 | -7.8%
c1csc(Cc2nc(-c3ccc(-n4cccc4)cc3)no2)c1 | 12.5% | 12.6µM* | >57 | 2.4%
O=C(C1CC1)N(CCc1ccccc1)Cc1nc2ccccc2c(=O)[nH]1 | 7.4% | -8.5% | >57 | -21.0%
CC1CCC(NC(=O)C2(C)CCC(=O)N2Cc2cccnc2)CC1 (stereo not drawn) | 11.7% | 3.98µM*[single pt active] | >57 | -2.2%
CC1Cc2ccccc2N1C(=O)CSc1nnc(NC(=O)Cc2cccs2)s1 (stereo not drawn) | 7.6% | 12.6µM*[single pt active] | >57 | ?
O=C(O)[C@@H](O)[C@@H](O)[C@@H]1[O][Sb][O][C@@H]1CO | -4.7%[5.75 µM] | 5.8%[5.75 µM] | 0.855* | -3.5%[8 µM]
CN(Cc1ccccc1)c1oc(-c2ccco2)nc1C#N | -0.7% | 5.9% | >57 | 10µM*
CC1=C/C(=C(/c2ccc(O)c(C)c2)c2ccccc2C(=O)O)C=CC1=O | -4.8%[5.75 µM] | -9.5%[5.75 µM] | >57 | -15.4%[8 µM]
O=C(C1Cc2ccccc2CN1S(=O)(=O)c1cccs1)N1CCCCCC1 (stereo not drawn) | 17.9% | 31.9% | >57 | -3.6%
COc1ccc(CNC(=O)c2nnn(Cc3ccc(OC)cc3)c2N)cc1 | 12.1% | 2.51µM*[single pt active] | >57 | -8.3%
N#CC1=C(N)NC(SCC(=O)Nc2ccccc2)=C(C#N)C12CCCC2 | 6.4% | -20.5% | >57 | 10µM*
O=C(c1ccco1)N1CCCC(c2nc(-c3ccc(S(=O)(=O)NCc4ccccc4)cc3)no2)C1 (stereo not drawn) | -3.9% | 0.8% | >57 | 12.6µM*
O=C(CN1CCN(Cc2ccc(F)cc2)C1=O)NCc1cccs1 | 10.6% | 13.0% | >57 | -8.8%
COc1ccc(-c2cnn(-c3ccccc3)c2N)cc1OC | -0.1% | -5.4% | · | -5.3%
OCC(C#CCN1CCCCC1)NCc1ccccc1 (stereo not drawn) | 0.2% | -8.9% | >57 | -24.9%
SMILES | AmpC det inh | AmpC nodet inh | SmPrx2 inh | LT uptake inh
O=C(O)C1=CC(=C(c2ccc(O)c(C(=O)O)c2)c2ccc(O)c(C(=O)O)c2)C=CC1=O | 10µM* | 7.94µM* | >57 | ?
COc1ccc(N(CC(=O)NC2CCCC2)C(=O)Cn2nnc(-c3ccc(C)cc3)n2)cc1OC | 3.4% | 96.7% | >57 | -8.0%
CCOc1ccc(CN2C(=O)CCC2(C)C(=O)NCc2cccnc2)cc1 (stereo not drawn) | 12.0% | 20.6% | >57 | -10.1%
Nc1nc(C(=O)N2CCOCC2)nn1C(=O)c1ccc(Cl)cc1 | 11.9% | 3.98µM*[single pt active] | >57 | 2.7%
CN(C(=O)c1cccc(C#N)c1)c1nnc(C2CCOC2)s1 (stereo not drawn) | 8.7% | 0.7% | >57 | -0.1%
Cc1nc2ccc(S(=O)(=O)NCC(=O)N3CCC(N4CCCCC4)CC3)cc2s1 | -3.5% | -8.0% | >57 | -14.0%
COc1ccc(-n2c(Cc3cc(=O)[nH]c(=O)[nH]3)nnc2SCC(=O)N2CCC(C)CC2)cc1 | 13.8% | 3.98µM*[single pt active] | >57 | -4.7%
O=C(O)CCSc1ncnc2nc[nH]c12 | -3.5%[5.75 µM] | 2.4%[5.75 µM] | >57 | -7.6%[8 µM]
Nc1c(S(=O)(=O)c2cccs2)c2nc3ccccc3nc2n1/N=C/c1cccc(O)c1 | -2.4% | -5.4% | >57 | 5.01µM*
O=C(c1ccccc1)c1cn(CC(=O)N2CCCC2)c2ccccc12 | 15.9% | 3.98µM*[single pt active] | >57 | 9.8%
CCOC(=O)c1ccc(NC(=O)c2ccc(C)c(S(=O)(=O)N3CCOCC3)c2)cc1 | -0.7% | 79.9% | ? | 12.6µM*
Cc1occc1C(=O)n1nnc2ccccc21 | 10µM* | 10µM* | >57 | -20.6%
O=C(Cc1ccc2c(c1)OCCO2)c1c(O)cc(O)cc1O | -3.7% | 10µM* | >57 | -0.6%
CCCNC(=O)Cn1cnc2sc(C(=O)N3CCCC(C(=O)OCC)C3)c(C)c2c1=O (stereo not drawn) | -3.5% | 8.8% | >57 | 15.5%
COc1ccc(-n2c(Cc3cc(=O)[nH]c(=O)[nH]3)nnc2SCC(=O)Nc2ccccc2)cc1 | 11.4% | ? | >57 | ?
N#Cc1nc(-c2ccccc2F)oc1NCCN1CCOCC1 | 12.8% | 3.98µM*[single pt active] | >57 | 8.6%
COCCNC(=O)CSc1nc2cc(OC)c(OC)cc2c(=O)n1Cc1ccco1 | -0.9% | 40.5% | >57 | 5.8%
CCOC(=O)N1CCC(NC(=O)Cn2nc(Cc3ccncc3)c3ccccc3c2=O)CC1 | 13.8% | 3.98µM*[single pt active] | >57 | -10.3%
CN1[C@@H]2CC[C@H]1CC(O[C@@H](c1ccccc1)c1ccc(Cl)cc1)C2 (stereo partly drawn) | 4.8% | 99.0% | >57 | 10µM*
N#Cc1nc(-c2cccc3ccccc23)oc1NCCN1CCOCC1 | -3.3% | 142.9% | >57 | ?
Nc1nc2c(s1)CCc1c-2cnn1-c1ccccc1 | -7.2% | 5.8% | >57 | 10µM*
O=C(NCCN1CCN(C(=O)c2cc3ccccc3oc2=O)CC1)c1cc2ccccc2oc1=O | -3.4% | 84.4% | >57 | 10.5%
COc1cccc(-n2c(Cc3cc(=O)[nH]c(=O)[nH]3)nnc2SCC(=O)N2CCCCCC2)c1 | 14.1% | 3.98µM*[single pt active] | >57 | -8.4%
COc1cccc(-c2nc(NCc3cccnc3)c3ccccc3n2)c1 | 12.6µM* | ? | >57 | -20.4%
O[C@@H](c1cc(C(F)(F)F)nc2c(Cl)cc(Cl)cc12)[C@@H]1CCCCN1 | -3.9%[5.75 µM] | -9.7%[5.75 µM] | >57 | -3.4%[8 µM]
O=C(CSc1nnc(Cc2cc(=O)[nH]c(=O)[nH]2)n1-c1ccccc1)N1CCCCC1 | 11.2% | 3.16µM*[single pt active] | >57 | -1.8%
